# Experimental data as given in PMC7862700, “An all-to-all approach to the identification of sequence-specific readers for epigenetic DNA modifications on cytosine”.
# Tests used:
# Experiment in all cases: DAPPL (digital affinity profiling via proximity ligation, sequencing); 10 mM Tris-HCl pH 7.5, 50 mM NaCl, 1 mM DTT, 4% glycerol, room temperature, 30 min; GST-TFs on glutathione beads, 16-mer random dsDNA library, 0.1% formaldehyde crosslink after washing; high values mean tight binding
# Settings in all cases: protein: recombinant; tags: N-terminal GST; dsDNA, one strand shown
# ERF = biological target: T1, ERF (Homo sapiens, UniProt P50548 1-548)
# T1 sequence: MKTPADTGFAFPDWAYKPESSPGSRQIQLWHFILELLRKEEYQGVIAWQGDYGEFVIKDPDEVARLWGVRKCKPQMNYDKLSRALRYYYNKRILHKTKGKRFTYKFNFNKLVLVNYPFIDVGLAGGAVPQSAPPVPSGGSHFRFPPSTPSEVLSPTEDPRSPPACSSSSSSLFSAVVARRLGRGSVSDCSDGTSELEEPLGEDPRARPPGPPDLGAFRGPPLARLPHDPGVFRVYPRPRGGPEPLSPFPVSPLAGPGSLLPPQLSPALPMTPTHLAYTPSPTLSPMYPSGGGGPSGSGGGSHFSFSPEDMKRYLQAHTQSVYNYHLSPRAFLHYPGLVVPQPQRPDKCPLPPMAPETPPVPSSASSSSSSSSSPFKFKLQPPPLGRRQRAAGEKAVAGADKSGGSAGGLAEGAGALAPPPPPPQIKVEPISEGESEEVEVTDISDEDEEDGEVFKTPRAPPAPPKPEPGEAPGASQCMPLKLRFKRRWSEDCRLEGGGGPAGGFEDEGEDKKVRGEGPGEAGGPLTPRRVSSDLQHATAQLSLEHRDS
# How it was run: (§1)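 Binding signal is given per hexamer as its read frequency for a factor divided by its frequency in the tag-only sample. GST-fused human transcription factors were expressed in yeast, captured on glutathione beads, barcoded with DNA and pooled with that sample, then incubated with 200 nmole of a 16-mer random double-stranded DNA library in Tris/NaCl/DTT/glycerol buffer for 30 min at room temperature. The pools were then washed, crosslinked, proximity-ligated, amplified by PCR and sequenced on an Illumina NextSeq500.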
# ETV3L = biological target: T2, ETV3L (Homo sapiens, UniProt Q6ZN32 1-361)
# T2 sequence: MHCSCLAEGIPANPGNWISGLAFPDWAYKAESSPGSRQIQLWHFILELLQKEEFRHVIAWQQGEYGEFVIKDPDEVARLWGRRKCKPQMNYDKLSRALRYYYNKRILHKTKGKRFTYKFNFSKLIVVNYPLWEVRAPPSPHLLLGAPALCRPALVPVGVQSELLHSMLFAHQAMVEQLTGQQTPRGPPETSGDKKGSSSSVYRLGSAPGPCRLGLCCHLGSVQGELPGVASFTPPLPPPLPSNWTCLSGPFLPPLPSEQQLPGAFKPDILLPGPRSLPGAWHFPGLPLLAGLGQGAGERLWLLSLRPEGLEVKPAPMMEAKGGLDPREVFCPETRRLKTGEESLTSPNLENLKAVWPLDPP
# How it was run: as §1
# ETS2 = biological target: T3, ETS2 (Homo sapiens, UniProt P15036 1-469)
# T3 sequence: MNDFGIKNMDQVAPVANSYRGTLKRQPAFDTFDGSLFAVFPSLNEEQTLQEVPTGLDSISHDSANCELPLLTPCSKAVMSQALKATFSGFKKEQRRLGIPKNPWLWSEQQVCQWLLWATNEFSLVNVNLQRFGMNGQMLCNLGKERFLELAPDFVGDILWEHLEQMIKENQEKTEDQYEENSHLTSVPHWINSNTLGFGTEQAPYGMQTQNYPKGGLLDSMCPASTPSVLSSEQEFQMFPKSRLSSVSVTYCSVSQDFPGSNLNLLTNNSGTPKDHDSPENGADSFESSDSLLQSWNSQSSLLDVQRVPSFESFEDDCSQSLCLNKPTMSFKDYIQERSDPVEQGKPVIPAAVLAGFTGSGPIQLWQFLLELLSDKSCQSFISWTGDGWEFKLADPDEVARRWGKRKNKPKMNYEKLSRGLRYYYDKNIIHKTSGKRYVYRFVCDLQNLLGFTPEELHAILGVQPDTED
# How it was run: as §1
# SPDEF = biological target: T4, SPDEF (Homo sapiens, UniProt O95238 1-335)
# T4 sequence: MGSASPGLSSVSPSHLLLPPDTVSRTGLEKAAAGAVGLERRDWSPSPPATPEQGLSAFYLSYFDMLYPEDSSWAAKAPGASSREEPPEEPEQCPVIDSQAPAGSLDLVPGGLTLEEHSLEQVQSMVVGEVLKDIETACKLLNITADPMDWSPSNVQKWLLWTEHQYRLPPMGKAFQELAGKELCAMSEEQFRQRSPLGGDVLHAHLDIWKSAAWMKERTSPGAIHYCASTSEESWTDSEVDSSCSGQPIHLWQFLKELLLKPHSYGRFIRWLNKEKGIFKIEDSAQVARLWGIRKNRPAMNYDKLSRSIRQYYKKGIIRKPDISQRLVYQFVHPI
# How it was run: as §1
# ETV7 = biological target: T5, ETV7 (Homo sapiens, UniProt Q9Y603 1-341)
# T5 sequence: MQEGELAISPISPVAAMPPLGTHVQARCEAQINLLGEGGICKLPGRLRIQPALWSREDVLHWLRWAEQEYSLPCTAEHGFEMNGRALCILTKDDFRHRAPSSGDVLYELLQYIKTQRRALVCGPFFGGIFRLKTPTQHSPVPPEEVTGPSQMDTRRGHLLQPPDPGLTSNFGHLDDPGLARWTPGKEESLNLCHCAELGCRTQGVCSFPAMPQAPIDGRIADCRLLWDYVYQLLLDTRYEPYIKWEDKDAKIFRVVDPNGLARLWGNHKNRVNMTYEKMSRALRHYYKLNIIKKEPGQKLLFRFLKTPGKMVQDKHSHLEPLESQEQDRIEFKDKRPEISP
# How it was run: as §1
# ELF5 = biological target: T6, ELF5 (Homo sapiens, UniProt Q9UKW6-2 1-255)
# T6 sequence: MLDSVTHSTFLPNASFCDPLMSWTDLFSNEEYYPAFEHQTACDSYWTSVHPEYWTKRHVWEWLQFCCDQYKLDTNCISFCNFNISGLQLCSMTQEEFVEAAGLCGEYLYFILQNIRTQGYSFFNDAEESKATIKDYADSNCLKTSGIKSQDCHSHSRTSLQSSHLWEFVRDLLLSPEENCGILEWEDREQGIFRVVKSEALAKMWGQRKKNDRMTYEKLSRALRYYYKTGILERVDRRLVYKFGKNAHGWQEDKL
# How it was run: as §1
# ETV3 = biological target: T7, ETV3 (Homo sapiens, UniProt P41162-2 1-143)
# T7 sequence: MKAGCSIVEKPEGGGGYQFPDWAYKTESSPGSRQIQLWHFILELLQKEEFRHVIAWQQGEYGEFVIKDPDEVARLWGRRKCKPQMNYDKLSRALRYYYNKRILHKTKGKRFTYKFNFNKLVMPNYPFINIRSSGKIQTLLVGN
# How it was run: as §1
# ETV6 = ETV6 (Homo sapiens, UniProt P41212 1-452)
# ETV6, sequence (P41212 whole entry): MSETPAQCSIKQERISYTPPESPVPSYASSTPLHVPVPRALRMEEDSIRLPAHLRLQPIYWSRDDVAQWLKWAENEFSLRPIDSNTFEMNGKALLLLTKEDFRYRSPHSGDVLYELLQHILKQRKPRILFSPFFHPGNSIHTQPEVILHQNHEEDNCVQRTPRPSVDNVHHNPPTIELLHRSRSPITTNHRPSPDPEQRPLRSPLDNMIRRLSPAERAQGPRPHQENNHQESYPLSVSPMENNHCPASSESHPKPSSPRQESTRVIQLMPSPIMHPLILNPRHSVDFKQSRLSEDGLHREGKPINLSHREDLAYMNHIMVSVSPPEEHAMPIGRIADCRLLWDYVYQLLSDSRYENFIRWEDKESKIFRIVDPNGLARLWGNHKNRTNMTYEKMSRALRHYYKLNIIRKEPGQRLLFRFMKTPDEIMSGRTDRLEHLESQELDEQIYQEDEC
# How it was run: as §1
Sequence,binding signal (ERF),binding signal (ETV3L),binding signal (ETS2),binding signal (SPDEF),binding signal (ETV7),binding signal (ELF5),binding signal (ETV3),binding signal (ETV6)
CCTCAC,"1.09 fold enrichment (6-mer frequency, TF over GST control)","1.19 fold enrichment (6-mer frequency, TF over GST control)","1.19 fold enrichment (6-mer frequency, TF over GST control)","1.24 fold enrichment (6-mer frequency, TF over GST control)","1.15 fold enrichment (6-mer frequency, TF over GST control)","1.22 fold enrichment (6-mer frequency, TF over GST control)","1.12 fold enrichment (6-mer frequency, TF over GST control)","1.07 fold enrichment (6-mer frequency, TF over GST control)"
CAAGTA,"1.14 fold enrichment (6-mer frequency, TF over GST control)","1.09 fold enrichment (6-mer frequency, TF over GST control)","1.05 fold enrichment (6-mer frequency, TF over GST control)","1.08 fold enrichment (6-mer frequency, TF over GST control)","1.11 fold enrichment (6-mer frequency, TF over GST control)","1.06 fold enrichment (6-mer frequency, TF over GST control)","1.11 fold enrichment (6-mer frequency, TF over GST control)","1.14 fold enrichment (6-mer frequency, TF over GST control)"
GTAACA,"1.1 fold enrichment (6-mer frequency, TF over GST control)","1.07 fold enrichment (6-mer frequency, TF over GST control)","1.08 fold enrichment (6-mer frequency, TF over GST control)","1.14 fold enrichment (6-mer frequency, TF over GST control)","1.08 fold enrichment (6-mer frequency, TF over GST control)","1.1 fold enrichment (6-mer frequency, TF over GST control)","1.15 fold enrichment (6-mer frequency, TF over GST control)","1.09 fold enrichment (6-mer frequency, TF over GST control)"
ACCTCC,"1.35 fold enrichment (6-mer frequency, TF over GST control)","1.49 fold enrichment (6-mer frequency, TF over GST control)","1.41 fold enrichment (6-mer frequency, TF over GST control)","1.5 fold enrichment (6-mer frequency, TF over GST control)","1.4 fold enrichment (6-mer frequency, TF over GST control)","1.49 fold enrichment (6-mer frequency, TF over GST control)","1.33 fold enrichment (6-mer frequency, TF over GST control)","1.4 fold enrichment (6-mer frequency, TF over GST control)"
GAAATG,"1.5 fold enrichment (6-mer frequency, TF over GST control)","1.59 fold enrichment (6-mer frequency, TF over GST control)","1.63 fold enrichment (6-mer frequency, TF over GST control)","1.45 fold enrichment (6-mer frequency, TF over GST control)","1.6 fold enrichment (6-mer frequency, TF over GST control)","1.87 fold enrichment (6-mer frequency, TF over GST control)","1.68 fold enrichment (6-mer frequency, TF over GST control)","1.75 fold enrichment (6-mer frequency, TF over GST control)"
AACGAA,"1.12 fold enrichment (6-mer frequency, TF over GST control)","1.16 fold enrichment (6-mer frequency, TF over GST control)","1.18 fold enrichment (6-mer frequency, TF over GST control)","1.1 fold enrichment (6-mer frequency, TF over GST control)","1.25 fold enrichment (6-mer frequency, TF over GST control)","1.09 fold enrichment (6-mer frequency, TF over GST control)","1.11 fold enrichment (6-mer frequency, TF over GST control)","1.17 fold enrichment (6-mer frequency, TF over GST control)"
CCTGAA,"1.37 fold enrichment (6-mer frequency, TF over GST control)","1.35 fold enrichment (6-mer frequency, TF over GST control)","1.33 fold enrichment (6-mer frequency, TF over GST control)","1.48 fold enrichment (6-mer frequency, TF over GST control)","1.22 fold enrichment (6-mer frequency, TF over GST control)","1.5 fold enrichment (6-mer frequency, TF over GST control)","1.4 fold enrichment (6-mer frequency, TF over GST control)","1.27 fold enrichment (6-mer frequency, TF over GST control)"
TGTCCA,"1.09 fold enrichment (6-mer frequency, TF over GST control)","1.2 fold enrichment (6-mer frequency, TF over GST control)","1.14 fold enrichment (6-mer frequency, TF over GST control)","1.13 fold enrichment (6-mer frequency, TF over GST control)","1.18 fold enrichment (6-mer frequency, TF over GST control)","1.05 fold enrichment (6-mer frequency, TF over GST control)","1.13 fold enrichment (6-mer frequency, TF over GST control)","1.12 fold enrichment (6-mer frequency, TF over GST control)"
CAATTG,"1.29 fold enrichment (6-mer frequency, TF over GST control)","1.2 fold enrichment (6-mer frequency, TF over GST control)","1.26 fold enrichment (6-mer frequency, TF over GST control)","1.12 fold enrichment (6-mer frequency, TF over GST control)","1.32 fold enrichment (6-mer frequency, TF over GST control)","1.21 fold enrichment (6-mer frequency, TF over GST control)","1.2 fold enrichment (6-mer frequency, TF over GST control)","1.23 fold enrichment (6-mer frequency, TF over GST control)"
CATTTC,"1.72 fold enrichment (6-mer frequency, TF over GST control)","1.81 fold enrichment (6-mer frequency, TF over GST control)","1.87 fold enrichment (6-mer frequency, TF over GST control)","1.75 fold enrichment (6-mer frequency, TF over GST control)","1.68 fold enrichment (6-mer frequency, TF over GST control)","2.15 fold enrichment (6-mer frequency, TF over GST control)","1.87 fold enrichment (6-mer frequency, TF over GST control)","2.02 fold enrichment (6-mer frequency, TF over GST control)"
AAACGG,"1.17 fold enrichment (6-mer frequency, TF over GST control)","1.23 fold enrichment (6-mer frequency, TF over GST control)","1.26 fold enrichment (6-mer frequency, TF over GST control)","1.25 fold enrichment (6-mer frequency, TF over GST control)","1.16 fold enrichment (6-mer frequency, TF over GST control)","1.25 fold enrichment (6-mer frequency, TF over GST control)","1.26 fold enrichment (6-mer frequency, TF over GST control)","1.28 fold enrichment (6-mer frequency, TF over GST control)"
CGTCAA,"1.13 fold enrichment (6-mer frequency, TF over GST control)","1.09 fold enrichment (6-mer frequency, TF over GST control)","1.16 fold enrichment (6-mer frequency, TF over GST control)","1.15 fold enrichment (6-mer frequency, TF over GST control)","1.09 fold enrichment (6-mer frequency, TF over GST control)","1.08 fold enrichment (6-mer frequency, TF over GST control)","1.06 fold enrichment (6-mer frequency, TF over GST control)","1.15 fold enrichment (6-mer frequency, TF over GST control)"
TATAAG,"1.2 fold enrichment (6-mer frequency, TF over GST control)","1.21 fold enrichment (6-mer frequency, TF over GST control)","1.17 fold enrichment (6-mer frequency, TF over GST control)","1.2 fold enrichment (6-mer frequency, TF over GST control)","1.18 fold enrichment (6-mer frequency, TF over GST control)","1.16 fold enrichment (6-mer frequency, TF over GST control)","1.15 fold enrichment (6-mer frequency, TF over GST control)","1.19 fold enrichment (6-mer frequency, TF over GST control)"
TGTCCG,"1.31 fold enrichment (6-mer frequency, TF over GST control)","1.4 fold enrichment (6-mer frequency, TF over GST control)","1.52 fold enrichment (6-mer frequency, TF over GST control)","1.8 fold enrichment (6-mer frequency, TF over GST control)","1.51 fold enrichment (6-mer frequency, TF over GST control)","1.62 fold enrichment (6-mer frequency, TF over GST control)","1.6 fold enrichment (6-mer frequency, TF over GST control)","1.55 fold enrichment (6-mer frequency, TF over GST control)"
CCGGAC,"1.4 fold enrichment (6-mer frequency, TF over GST control)","1.48 fold enrichment (6-mer frequency, TF over GST control)","1.52 fold enrichment (6-mer frequency, TF over GST control)","2.1 fold enrichment (6-mer frequency, TF over GST control)","1.39 fold enrichment (6-mer frequency, TF over GST control)","1.77 fold enrichment (6-mer frequency, TF over GST control)","1.6 fold enrichment (6-mer frequency, TF over GST control)","1.41 fold enrichment (6-mer frequency, TF over GST control)"
